Compound activity as filed in PubChem.
PostGolgi ctrl – inhibits growth of the yeast control strain | AID 738 | efflux-deficient yeast background strain, growth absorbance A615, 16 h | inhibition, % at 10 µM | 5% of 98,000 active
PostGolgi yeast – growth inhibition of a yeast mutant, post-Golgi transport screen; inhibition, % at 10 µM; 0.9% of 98,000 active; post-Golgi transport phenotypic cell assay; AID 739;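 also: yeast cells grown in 1536-well plates; yeast grown about 18 h at 30C before absorbance read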
CYP2C19 activ – activators of human cytochrome P450 2C19. P33261. AID 1025. recombinant CYP2C19, luciferin-H EGE luminescence; stronger effect = higher value; 0 = fully inhibited enzyme, 1 = untreated enzyme. 96,000 tested, under 10 active. activation factor at 5 µM;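 active = activation factor of at least 2 at 5 µM in the primary screen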;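 also: 0 = wells with 2.5 mM tranylcypromine and 1 = vehicle-only wells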
Target sequence (P33261 whole entry, looked up): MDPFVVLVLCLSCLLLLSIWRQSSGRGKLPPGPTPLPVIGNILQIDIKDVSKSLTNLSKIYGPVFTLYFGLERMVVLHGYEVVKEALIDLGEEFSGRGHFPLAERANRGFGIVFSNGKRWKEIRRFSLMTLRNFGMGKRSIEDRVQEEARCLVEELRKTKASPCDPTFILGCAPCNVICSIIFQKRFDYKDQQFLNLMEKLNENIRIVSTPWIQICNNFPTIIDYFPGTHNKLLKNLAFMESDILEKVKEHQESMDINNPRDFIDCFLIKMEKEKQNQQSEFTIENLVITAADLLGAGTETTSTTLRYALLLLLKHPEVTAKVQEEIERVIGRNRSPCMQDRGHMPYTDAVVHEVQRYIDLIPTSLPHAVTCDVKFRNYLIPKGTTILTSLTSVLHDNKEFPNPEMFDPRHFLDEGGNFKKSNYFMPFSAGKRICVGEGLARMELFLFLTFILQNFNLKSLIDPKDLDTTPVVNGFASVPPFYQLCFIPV
CYP2C9 act – increases human cytochrome P450 2C9 activity | AID 1024 | activation factor at 5 µM | recombinant CYP2C9, luciferin-H conversion, luminescence; stronger effect = higher value; factor 1 = untreated enzyme, 0 = blocked | 1.4% of 96,000 active;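 active = activation factor of 2 or more for CYP2C9 at a 5 µM dose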;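 also: 0 = sulfaphenazole-blocked wells and 1 = vehicle-only wells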
CYP2C19 inhib – blocks human cytochrome P450 2C19; CYP2C19 Supersomes, luciferin-H EGE luminescence, 30 min; inhibition, % at 5 µM; 21% of 96,000 active;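 active = CYP2C19 inhibition above a set limit at 5 µM in the primary screen, cut at about 50% in these data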;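 also: plate controls were negative control wells for no effect and 2.5 mM tranylcypromine positive control for full effect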
CYP2C9 inh – human CYP2C9 inhibition. CYP2C9 Supersomes, luciferin-H conversion, luminescence. inhibition, % at 5 µM. 20% of 96,000 active. AID 777;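 active = blocking of liver enzyme CYP2C9 beyond about 50% at 5 µM, limit read from the data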
Starred values were filed as active, the others as inactive; . = no result given. Most compounds without a hit are left out; they make up all but 32% or so of the library. Rule as the data show it, unless noted: active = inhibition above about 30%; inactive = the rest.

SMILES	PostGolgi ctrl	PostGolgi yeast	CYP2C19 activ	CYP2C9 act	CYP2C19 inhib	CYP2C9 inh
COc1ccc(C2=NOC(C(=O)NCc3ccco3)C2)cc1 (configuration not stated)	0	3	0.8	1.2	18	-17
O=C(Nc1nc(=O)c2ccccc2s1)c1ccc(Cl)cc1	13	-7	0.4	0.6	62*	39
CC1(C)C(c2ccc(Cl)cc2)=[N+]([O-])C2(CCCC/C2=N\O)N1O (configuration not stated)	1	3	0.7	1	27	4
COc1ccc(NC2=C(C)C(=O)CC2)cc1	46*	-4	0.9	0.8	13	19
CC(OC(=O)c1ccncc1)C(=O)Nc1cccc(Cl)c1 (configuration not stated)	4	-2	0.3	0.4	75*	63*
CCn1c(SCc2ccc(C(=O)Nc3nccs3)cc2)nnc1-c1ccc(NC(C)=O)cc1	4	1	0.6	0.2	42	85*
CCOC(=O)c1cn2cccnc2n1	7	0	0.9	1	10	4
COc1ccc(S(=O)(=O)Nc2ccccc2C(F)(F)F)cc1	10	-6	0.2	0.8	78*	21
Cc1cccc(OCc2nnc(SCC(=O)N3CCc4ccccc43)n2C)c1	0	-20	0.8	0.8	17	20
CCC1Oc2ccccc2N(CC(=O)Nc2ccc3c(c2)OCCO3)C1=O (configuration not stated)	8	-3	.	.	.	.
CCOCCn1c(CN(Cc2ccccc2)Cc2ccccc2)nc2c1c(=O)n(C)c(=O)n2C	24	2	0.2	0.1	76*	94*
COc1ccccc1C1CC(=O)NC(SCC(=O)Nc2ccccc2)=C1C#N (configuration not stated)	7	-4	0.2	0.6	76*	40
Nc1nnnn1/N=C/c1ccc(O)cc1	-4	2	0.3	0.2	68*	84*
CN1C(=O)C2ON(c3ccccc3)C(c3cccs3)C2C1=O (configuration not stated)	-2	-8	0.4	0.7	59*	33
CCOCCn1cnc2sc(C(=O)Nc3nc(C)c(C(=O)OCC)s3)c(C)c2c1=O	.	.	0.9	0.8	6	19
COc1ccc(C2NC(=O)C(C)S2)cc1 (configuration not stated)	6	6	0.6	0.9	45	5
Cc1ccccc1OCCN1C(=O)NC2(CCCc3ccccc32)C1=O (configuration not stated)	-2	15	0.6	1.5	35	-54
CC(C)(C)c1ccc(C(=O)N/N=C/c2cccc(Cl)c2)cc1	25	0	0.2	0.6	76*	36
Cc1ccc(N2CC(C(=O)NCCCn3ccnc3)CC2=O)cc1 (configuration not stated)	-7	-4	0.1	0.2	85*	76*
CCS(=O)(=O)N1CCCC(C(=O)NCCc2ccccc2)C1 (configuration not stated)	1	-2	0.8	0.7	16	27
O=C(Nc1ccc(NC(=O)C2CC2)nc1)c1ccccn1	8	20	0.9	1.2	13	-16
N#CC1=C(N)Oc2n[nH]c(-c3cccs3)c2C1C1CCCCC1 (configuration not stated)	19	5	0.5	1	45	2
Cc1ccccc1CSc1nc2c(c(=O)[nH]1)CCCC2	15	20	0.9	0.4	7	60*
COc1cc(S(=O)(=O)NC(C)C)ccc1Cl	6	1	0.5	2.5*	53*	-154
CCS(=O)(=O)N1Cc2ccccc2CC1C(=O)NC(C)C12CC3CC(CC(C3)C1)C2 (configuration not stated)	36*	4	1.1	0.8	-12	17
SMILES	PostGolgi ctrl	PostGolgi yeast	CYP2C19 activ	CYP2C9 act	CYP2C19 inhib	CYP2C9 inh
Cc1ccc(CNC(=O)CSc2nc3ccccc3c3nc(C)nn23)cc1	21	4	0.8	2*	23	-98
Cn1c2c(c(=O)n(C)c1=O)C(C(F)(F)F)(C(F)(F)F)N=C(c1ccccc1Cl)N2	21	31*	1	0.3	1	73*
CC(C)(Oc1ccc(Cl)cc1)C(=O)Nc1cccnc1	3	-18	0.5	0.7	52*	25
Cc1nn(-c2ccccc2)c(=S)n1-c1ccccc1	6	-17	1.2	1.2	-19	-23
CCC(C)(C)NC(=O)C(OC(=O)c1cc2sccc2n1C)c1ccc(OC)cc1 (configuration not stated)	8	24	1	0.9	2	8
CCOc1ccc(OCCOc2ncnc3ccccc23)cc1	8	3	0.7	0.9	34	12
C=CCOC(=O)c1sc(NC(=O)c2ccco2)nc1C	-2	-4	0.8	0.2	16	82*
CSc1cc(C)nc(NC(C)=O)n1	1	-5	1	1	-2	-1
CCOC(=O)c1c(C)nc2sccn12	1	-12	0.9	1.1	12	-15
CC(=O)c1cccc(NC(=S)NC(=O)C(C)C)c1	7	-2	0.6	0.5	40	52*
Cc1ccccc1NS(=O)(=O)c1ccc(OCC(=O)N2CCCC2)cc1	3	3	1.2	1.2	-18	-23
Cc1ccc(N(C)S(=O)(=O)c2ccc(C)cc2)cc1	7	-6	0.1	0.5	90*	51*
COC(=O)c1ccccc1NC(=O)c1cc(-c2cccs2)on1	14	-7	1	2*	-2	-103
COc1ccc(Nc2ccccc2)c(C)c1	1	2	0.5	0.9	47	12
COC(=O)c1sccc1NC(=O)CSc1cc(Cl)ccc1Cl	17	-19	0.7	0.6	30	44
COc1ccc(CCNC(=O)c2cnn3c(C(F)F)cc(C)nc23)cc1OC	7	4	0.5	0.5	52*	47
Nc1nnc(SCC(=O)Nc2ccccc2N2CCOCC2)s1	-1	2	0.8	0.8	20	16
CCc1ccc(CCC(=O)Nc2ccc(C)c(C)c2)o1	7	18	0.5	0.9	51*	14
O=C1C2C3C=CC([C@@H]2C(=O)N1C1CCCCC1)[C@H]1C(=O)N(C2CCCCC2)C(=O)C31 (some centres not stated)	13	6	0.9	1	6	0
CCN(CC)C(=O)C(C)OC(=O)c1ccc(O)cc1 (configuration not stated)	7	8	1	1	-2	2
Nc1cc(N)nc(SCC(=O)N2CCN(C(=O)c3ccco3)CC2)n1	7	2	1	1	-1	2
CC(C)N1C(=O)CCC1C(=O)NC1CCCC1 (configuration not stated)	-1	9	1	0.8	-2	22
COCC(=O)Nc1cc(OC)ccc1OC	-2	3	0.9	1.2	6	-21
COCc1cc(C)nc(N2CCOCC2)c1C#N	.	0	1.1	1.4	-13	-36
CN(C)S(=O)(=O)c1ccc(C(=O)NCc2ccccc2)cc1	3	-10	0.9	1	8	2
CCOc1cc(CNc2ccccc2SC)ccc1O	18	1	0.3	0.7	67*	32
CCOC(=O)C1CCN(C(=O)c2sc3nc(-c4ccc(F)cc4)cn3c2C)CC1	8	-5	0.8	0.7	20	34
